Data on three molecules can be found in PubChem BioAssay.

Each structure is given as a SMILES string. Several values for one entry are separate records, joined by “and”; a condition that tells them apart may be missing. Identical values can stand only once. Activity calls are given as the source filed them. No stated cut-off is given here; in the data, active means inhibition above about 80%; inactive means the rest.

One assay can be described thus: human astrocyte viability loss, single and combined drugs, cytotoxicity control for chromothriptic childhood tumor combination screen, cell-based, BGB or cisplatin IC20 combos (AID 1671460).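 Further: cells exposed to compounds for 96 hours before viability readout; 0% = vehicle and 100% = killing control.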 The note with it: Human astrocytes, drug combinations, measured here: combo with BGB IC20, at 0.5 µM, stronger effect = higher value.
For `O=c1[nH]cnc2c1ncn2C1CCC(CO)O1` (stereo unspecified), the inhibition is -5.94%.
In the case of `Nc1nc(Cl)nc2c1ncn2C1CC(O)C(CO)O1` (stereo unspecified), the inhibition is 62.6% and 39.2%.
Same read-out and setting: as for `Nc1ccn(C2CCC(CO)O2)c(=O)n1` (stereo unspecified), the figure is 2.88%.

The same assay, now with this note: Human astrocytes, drug combinations, measured here: combo with cisplatin IC20, at 0.5 µM, stronger effect = higher value.
For `O=c1[nH]cnc2c1ncn2C1CCC(CO)O1` (stereo unspecified), the inhibition was determined as 2.75%.
Still for that read-out and setting: as for `Nc1nc(Cl)nc2c1ncn2C1CC(O)C(CO)O1` (stereo unspecified), the figure is 42.6% and 31.2%; as for `Nc1ccn(C2CCC(CO)O2)c(=O)n1` (stereo unspecified), -17%.

The nature of a further assay: growth inhibition of BT084 medulloblastoma cells, cell-based, ICGC_MB145, cisplatin and BGB IC40 combos (AID 1671461).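 Further: cells exposed to drugs for 96 hours; 0% = vehicle DMSO and 100% = high DMSO full killing control.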 The note with it: drug combinations, at 0.5 µM, stronger effect = higher value.
With `O=c1[nH]cnc2c1ncn2C1CCC(CO)O1` (stereo unspecified), the inhibition was -19.3% (inactive).
The same measure, in the same setting: the result for `Nc1nc(Cl)nc2c1ncn2C1CC(O)C(CO)O1` (stereo unspecified) reads -0.858% (inactive) and 10.4% (inactive); that for `Nc1ccn(C2CCC(CO)O2)c(=O)n1` (stereo unspecified), -0.679% (inactive).

Staying with this assay, now noted: drug combinations, cisplatin combination, at 0.5 µM, stronger effect = higher value.
For the molecule `O=c1[nH]cnc2c1ncn2C1CCC(CO)O1` (stereo unspecified), the inhibition came to 2.66%.
On to `Nc1nc(Cl)nc2c1ncn2C1CC(O)C(CO)O1` (stereo unspecified), for which the inhibition is 37.2% and 42%.
As to `Nc1ccn(C2CCC(CO)O2)c(=O)n1` (stereo unspecified), the inhibition is -0.865%.

Still in this assay, the particulars now being: drug combinations, cisplatin combination, at 5 µM, stronger effect = higher value.
On to `O=c1[nH]cnc2c1ncn2C1CCC(CO)O1` (stereo unspecified), for which the inhibition came out at 7.38%.
Still for that read-out and setting: as for `Nc1nc(Cl)nc2c1ncn2C1CC(O)C(CO)O1` (stereo unspecified), the figure is 65.8% and 54%; as for `Nc1ccn(C2CCC(CO)O2)c(=O)n1` (stereo unspecified), -52%.

The assay is the same for the next values; noted with them: drug combinations, measured here: BGB IC40 combination 0.05 uM, at 0.05 µM, stronger effect = higher value.
As to `O=c1[nH]cnc2c1ncn2C1CCC(CO)O1` (stereo unspecified), the inhibition amounted to 1%.
As for `Nc1nc(Cl)nc2c1ncn2C1CC(O)C(CO)O1` (stereo unspecified), the inhibition is -30.7% and 12.8%.
The same measure, in the same setting: the result for `Nc1ccn(C2CCC(CO)O2)c(=O)n1` (stereo unspecified) reads 24%.

Still in this assay, the particulars now being: drug combinations, single agent, at 5 µM, stronger effect = higher value.
For the molecule `O=c1[nH]cnc2c1ncn2C1CCC(CO)O1` (stereo unspecified), the inhibition is -10.4%.
For the molecule `Nc1nc(Cl)nc2c1ncn2C1CC(O)C(CO)O1` (stereo unspecified), the inhibition was 1.68% and 7.77%.
The same measure, in the same setting: as for `Nc1ccn(C2CCC(CO)O2)c(=O)n1` (stereo unspecified), the figure is -28.3%.

A further assay can be described thus: growth inhibition of RCMB18 medulloblastoma cells, cell-based, cisplatin and BGB IC40 combos (AID 1671462).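 Further: cells exposed to compound for four days.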 The note with it: at 0.5 µM, stronger effect = higher value.
Regarding `O=c1[nH]cnc2c1ncn2C1CCC(CO)O1` (stereo unspecified), the inhibition is -28.1% (inactive).
Still for that read-out and setting: as for `Nc1nc(Cl)nc2c1ncn2C1CC(O)C(CO)O1` (stereo unspecified), the figure is 19.1% (inactive) and 26.3% (inactive).
Still for that read-out and setting: as for `Nc1ccn(C2CCC(CO)O2)c(=O)n1` (stereo unspecified), the figure is -1.7% (inactive).

The same assay, now with this note: cisplatin combo, at 5 µM, stronger effect = higher value.
Take `O=c1[nH]cnc2c1ncn2C1CCC(CO)O1` (stereo unspecified): the inhibition is -8.55%.
With `Nc1nc(Cl)nc2c1ncn2C1CC(O)C(CO)O1` (stereo unspecified), the inhibition was 83.6% and 81.2%.
For the molecule `Nc1ccn(C2CCC(CO)O2)c(=O)n1` (stereo unspecified), the inhibition was determined as 11.7%.

The assay is the same for the next values; noted with them: measured here: BGB IC40 combination, at 0.05 µM, stronger effect = higher value.
Regarding `O=c1[nH]cnc2c1ncn2C1CCC(CO)O1` (stereo unspecified), the inhibition amounted to 12.3%.
The same measure, in the same setting: as for `Nc1nc(Cl)nc2c1ncn2C1CC(O)C(CO)O1` (stereo unspecified), the figure is -5.46% and 2.56%.
On the same count and under the same terms, the result for `Nc1ccn(C2CCC(CO)O2)c(=O)n1` (stereo unspecified) reads -6.98%.

Still in this assay, the particulars now being: measured here: combination with cisplatin, at 0.5 µM, stronger effect = higher value.
In the case of `O=c1[nH]cnc2c1ncn2C1CCC(CO)O1` (stereo unspecified), the inhibition is -23.6%.
On the same count and under the same terms, the result for `Nc1nc(Cl)nc2c1ncn2C1CC(O)C(CO)O1` (stereo unspecified) reads 70.6% and 65.1%.
Still for that read-out and setting: as for `Nc1ccn(C2CCC(CO)O2)c(=O)n1` (stereo unspecified), the figure is -10.2%.

The assay is the same for the next values; noted with them: single agent, at 5 µM, stronger effect = higher value.
In the case of `O=c1[nH]cnc2c1ncn2C1CCC(CO)O1` (stereo unspecified), the inhibition is -21%.
On the same count and under the same terms, the result for `Nc1nc(Cl)nc2c1ncn2C1CC(O)C(CO)O1` (stereo unspecified) reads 27.8% and 40.5%.
The same measure, in the same setting: as for `Nc1ccn(C2CCC(CO)O2)c(=O)n1` (stereo unspecified), the figure is -30.2%.

Another assay in a line: growth inhibition of CRL1545 osteosarcoma cells, cell-based, cisplatin and BGB IC20 combos (AID 1671464).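 Further: cells exposed to compound for 96 hours before readout; 0% = vehicle DMSO and 100% = high DMSO killing control.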 Particulars: at 0.5 µM, stronger effect = higher value.
Turning to `O=c1[nH]cnc2c1ncn2C1CCC(CO)O1` (stereo unspecified), the inhibition was -13.6% (inactive).
On the same count and under the same terms, the result for `Nc1nc(Cl)nc2c1ncn2C1CC(O)C(CO)O1` (stereo unspecified) reads -27.8% (inactive) and -35.8% (inactive).
The same measure, in the same setting: the result for `Nc1ccn(C2CCC(CO)O2)c(=O)n1` (stereo unspecified) reads -50% (inactive).

Still in this assay, the particulars now being: measured here: with BGB IC20 combination, at 0.5 µM, stronger effect = higher value.
For the molecule `O=c1[nH]cnc2c1ncn2C1CCC(CO)O1` (stereo unspecified), the inhibition is 0.279%.
Same read-out and setting: the result for `Nc1nc(Cl)nc2c1ncn2C1CC(O)C(CO)O1` (stereo unspecified) reads -14.9% and -11.9%.
Still for that read-out and setting: as for `Nc1ccn(C2CCC(CO)O2)c(=O)n1` (stereo unspecified), the figure is -14.8%.

The same assay, now with this note: measured here: with cisplatin IC20 combination, at 0.5 µM, stronger effect = higher value.
For `O=c1[nH]cnc2c1ncn2C1CCC(CO)O1` (stereo unspecified), the inhibition was -23.2%.
Same read-out and setting: as for `Nc1nc(Cl)nc2c1ncn2C1CC(O)C(CO)O1` (stereo unspecified), the figure is -36.5% and -47.7%; as for `Nc1ccn(C2CCC(CO)O2)c(=O)n1` (stereo unspecified), -67.7%.

Still in this assay, the particulars now being: single agent, at 0.05 µM, stronger effect = higher value.
As for `O=c1[nH]cnc2c1ncn2C1CCC(CO)O1` (stereo unspecified), the inhibition was -52.8%.
As for `Nc1nc(Cl)nc2c1ncn2C1CC(O)C(CO)O1` (stereo unspecified), the inhibition was -95.3% and 17.3%.
Consider `Nc1ccn(C2CCC(CO)O2)c(=O)n1` (stereo unspecified), for which the inhibition amounted to 32.2%.

Still in this assay, the particulars now being: single agent, at 5 µM, stronger effect = higher value.
As to `O=c1[nH]cnc2c1ncn2C1CCC(CO)O1` (stereo unspecified), the inhibition was -4.43%.
Still for that read-out and setting: the result for `Nc1nc(Cl)nc2c1ncn2C1CC(O)C(CO)O1` (stereo unspecified) reads 75.8% and 80.1%.
Same read-out and setting: as for `Nc1ccn(C2CCC(CO)O2)c(=O)n1` (stereo unspecified), the figure is 11.1%.

In general, inhibition refers to the drop in the measured response relative to a control, in per cent.
